# Data published in article PMC4336329 (PLoS ONE, 2015).
# Out of some 310,000 compounds screened, about 14,000 (4.5%) showed an effect of 50% or more. Effects have a minus sign here. The entries come from a sample that favours strong results as a whole.
# Target: human ether-à-go-go-related gene (hERG) potassium channel (human, UniProt Q12809)
# Experiment: primary screen, population patch clamp on CHO cells stably expressing hERG; higher = less effect of the substance
# 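Also: peak tail current of the secondary pulse compared with the same well before compound.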
# Sequence of human ether-à-go-go-related gene (hERG) potassium channel (Q12809 whole entry, looked up): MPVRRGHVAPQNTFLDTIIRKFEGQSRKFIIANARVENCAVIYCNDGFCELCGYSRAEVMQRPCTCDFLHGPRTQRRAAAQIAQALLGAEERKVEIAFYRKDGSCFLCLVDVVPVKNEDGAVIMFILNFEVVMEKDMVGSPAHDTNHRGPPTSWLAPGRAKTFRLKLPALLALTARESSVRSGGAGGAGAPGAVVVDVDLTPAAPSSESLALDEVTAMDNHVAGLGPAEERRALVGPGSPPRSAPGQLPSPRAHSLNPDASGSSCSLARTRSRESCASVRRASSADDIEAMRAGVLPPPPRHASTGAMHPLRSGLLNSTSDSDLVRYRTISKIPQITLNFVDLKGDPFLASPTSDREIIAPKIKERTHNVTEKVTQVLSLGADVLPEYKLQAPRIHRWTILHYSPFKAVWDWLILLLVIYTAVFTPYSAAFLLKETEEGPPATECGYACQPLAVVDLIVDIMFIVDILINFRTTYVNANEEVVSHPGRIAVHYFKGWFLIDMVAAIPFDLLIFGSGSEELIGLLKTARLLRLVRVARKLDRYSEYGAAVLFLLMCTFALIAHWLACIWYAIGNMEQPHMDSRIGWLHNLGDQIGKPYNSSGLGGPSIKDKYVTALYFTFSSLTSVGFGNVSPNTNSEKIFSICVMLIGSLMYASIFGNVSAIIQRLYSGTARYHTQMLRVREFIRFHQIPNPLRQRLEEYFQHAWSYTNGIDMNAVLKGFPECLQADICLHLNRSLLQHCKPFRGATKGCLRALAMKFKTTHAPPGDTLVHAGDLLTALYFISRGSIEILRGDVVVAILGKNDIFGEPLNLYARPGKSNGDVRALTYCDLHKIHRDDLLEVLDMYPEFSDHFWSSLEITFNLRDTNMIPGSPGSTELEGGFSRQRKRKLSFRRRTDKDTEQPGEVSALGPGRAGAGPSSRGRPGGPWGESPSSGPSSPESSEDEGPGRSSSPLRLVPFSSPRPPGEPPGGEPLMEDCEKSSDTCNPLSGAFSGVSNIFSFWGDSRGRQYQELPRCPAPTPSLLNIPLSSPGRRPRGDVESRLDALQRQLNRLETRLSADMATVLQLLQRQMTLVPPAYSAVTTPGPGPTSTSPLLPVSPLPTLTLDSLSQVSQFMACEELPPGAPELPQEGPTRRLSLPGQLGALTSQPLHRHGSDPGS
row,Structure (SMILES),"hERG current change (%, negative = inhibition) at 10uM [%]"
1,N#Cc1ccc(CN2CCN(C(=O)c3ccc(S(=O)(=O)NCc4ccco4)cc3)CC2)cc1,-59.8
2,CSc1nc(-c2ccccc2)nc2c1COC(C)(C)C2,5.03
3,O=C(NCc1cccnc1)Nc1ccc2c(c1)OCO2,-7.04
4,Cc1nnc(Nc2ccc3c(c2)ncn3C)c2ccccc12,0.0649
5,Cc1ncoc1C(=O)NC1CC(C)(C)Cc2c1cnn2-c1ccccc1 (centres unmarked),-20.5
6,CCN(CC)S(=O)(=O)c1ccc(OC)c(NC(=O)c2cccc(C)c2[N+](=O)[O-])c1,-14.5
7,COc1ccccc1-c1noc(CCC(=O)Nc2cc(C(F)(F)F)ccc2Cl)n1,-3.68
8,CCN1CCN(C(=O)/C(=C/c2cccs2)NC(=O)c2ccc(C)c(C)c2)CC1,-75.6
9,Fc1ccc(-n2cc(CNCCc3ccncc3)c(-c3ccccc3Cl)n2)cc1,-75.2
10,Cc1cc(C)c(S(=O)(=O)N2CCN(C(=O)c3ccc4c(c3)OCO4)CC2)c(C)c1,-31.4
11,Oc1ccc(N2CCN(c3nc(-c4cccs4)nc4ccccc34)CC2)cc1,16.5
12,O=C(NC1CCCN(Cc2ccc(Cl)cc2)C1)c1ccoc1 (centres unmarked),-50.1
13,Cc1ccc(NC2=NCC(=O)N2Cc2ccc3c(c2)OCO3)cc1,-5.93
14,CCOc1ccccc1NC(=O)[C@@H](NC(=O)c1ccccc1F)C(C)C,-6.35
15,CCOC(=O)c1c(CN2CCOCC2)oc2ccc(OC(C)=O)cc12,13.9
16,CCOC(=O)C1CCN(S(=O)(=O)c2ccc3c4c2CC(=O)N4CC(C)S3)CC1 (centres unmarked),-57.1
17,CCn1c(CNC(=O)c2ccccc2Br)nnc1SCC(=O)Nc1nncs1,3.2
18,CC(NC(=O)CCn1nc(-c2ccc(Cl)cc2)ccc1=O)c1ccccc1 (centres unmarked),-60.6
19,COc1cccc(CC2(CO)CCCN(CC3=Cc4cc(OC)ccc4OC3)C2)c1 (centres unmarked),-21.5
20,CCO[C@@H]1OC(C(N)=O)=C[C@H](c2cn(C(C)=O)c3ccccc23)[C@H]1CCCO,6.45
21,CCC(C)(C)n1nnnc1C(c1ccc(C)cc1)N1CCN(C(=O)c2ccco2)CC1 (centres unmarked),-45.8
22,Cc1cccc(CN2CCN(Cc3ccc(-n4cccn4)cc3)CC2CCO)n1 (centres unmarked),-30.2
23,Cn1c(=O)c2c3c(sc2n2c(SCc4ccccc4)nnc12)CCCC3,-9.93

row,Structure (SMILES),"hERG current change (%, negative = inhibition) at 10uM [%]"
1,CC(C)[C@H](NC(=O)OCc1ccccc1)C(=O)OCC(=O)Nc1ccc(N2CCOCC2)cc1,-15.1
2,CCN1CCN(c2cc(C)c3cc(NC(=S)N(C)Cc4ccccc4)ccc3n2)CC1,-77.7
3,O=C(Nc1ccc(-c2csc(-c3ccccc3)n2)cc1)c1ccccc1,16.9
4,COc1ccccc1Nc1nc(N)nc(CSC(=S)N2CC(C)CC(C)C2)n1 (centres unmarked),-9.46
5,O=C(CC(=O)Nc1ccc(Cl)cc1)N/N=C\c1cccc(F)c1,16.6
6,O=C(Nc1cccc(Cl)c1)NC1CCCCC1,8.14
7,O=C(/C=C/c1ccccc1)Nc1cccnc1,-26
8,COCC(C)NC(=O)c1ccc2c(c1)S(=O)(=O)c1ccccc1C2=O (centres unmarked),3.96
9,CC1CN(C2=Nc3cccc4cccc2c34)CC(C)O1 (centres unmarked),-47.6
10,COCCNC(=O)CCn1nc(-c2ccc(Cl)cc2)ccc1=O,-30.2
11,O=C(COC(=O)c1ncc(Cl)c(Cl)c1Cl)NC(=O)c1ccccc1,14.9
12,CSc1nc(C)cc(C)c1S(=O)(=O)c1ccccc1C,7.41
13,Cc1cc2cc(CN(CCCO)S(=O)(=O)c3cccc4nsnc34)c(=O)[nH]c2cc1C,0.493
14,O=C(COc1ccc(Cl)cc1Cl)N/N=C1\CCCc2ccccc21,2.52
15,O=c1c2cc(NC(=S)NC3CCCC3)ccc2nc2n1CCCCC2,-59.6
16,CCc1nc2cc(Cl)c(Cl)cc2[nH]1,2.59
17,CCc1ccc(C(=O)CC2(O)C(=O)N(CN3CCOCC3)c3ccccc32)cc1 (centres unmarked),7.69
18,CCOCCCN(C(=O)c1snc(C(N)=O)c1N)C(C(=O)NCCC(C)C)c1ccc(Cl)cc1 (centres unmarked),-68.1
19,CN(NC(=O)c1ccco1)c1nc2ccccc2nc1C(F)(F)F,0.871
20,Cc1ccc(NC(=O)C2CCCN(C(=O)c3ccc(Cl)cc3)C2)c(C)c1 (centres unmarked),-59
21,O=C(NCCc1c[nH]c2ccccc12)C(=O)NCC(c1ccco1)N1CCN(c2ccc(F)cc2)CC1 (centres unmarked),7.65
22,C/C(=N\NC(=O)CNC(=O)C1COc2ccccc2O1)c1ccc(Cl)cc1 (centres unmarked),-17.6
23,Cn1c(-c2cccc([N+](=O)[O-])c2)cnc1NCc1cccc(F)c1.O=C(O)C(=O)O,-54.1

row,Structure (SMILES),"hERG current change (%, negative = inhibition) at 10uM [%]"
1,CC(=O)NCC(=O)OC(C)C(=O)Nc1ccc(C(C)=O)cc1 (centres unmarked),-10.4
2,O=C(c1cc(=O)[nH]c2ccccc12)N1CCN(c2ccc([N+](=O)[O-])cc2)CC1,-65.1
3,O=C(c1cc(COc2cccc(C(F)(F)F)c2)on1)N1CCC(c2ccncc2)CC1,-78.8
4,Cc1nn(Cc2ccccc2Cl)c2sc(C(=O)NCCCn3ccnc3)cc12,-82.6
5,O=C(COC(=O)c1ccc(S(=O)(=O)C(F)F)cc1)Nc1ccccc1C(=O)NC1CC1,11.5
6,CC(C)NS(=O)(=O)c1ccc(CCC(=O)N2CCc3ccccc3C2)cc1,-11.9
7,Cc1ccc(S(=O)(=O)N2CCC(C(=O)NNC(=O)c3ccccc3)CC2)cc1,18.9
8,CC(=O)c1cccc(NC(=O)CCN2C(=O)C3CC=CCC3C2=O)c1 (centres unmarked),5.49
9,Cc1ccc(/C=C(/C#N)c2nc(CCN3C(=O)c4ccccc4C3=O)cs2)cc1,21.6
10,COC(=O)c1sccc1NC(=S)N1CCCC(C)C1 (centres unmarked),14.6
11,Cc1cc(Cl)ccc1OCC(=O)N1CCCN(C(=O)COc2ccc(Cl)cc2C)CC1,-58.5
12,N#Cc1ccccc1NC(=O)COC(=O)C1CCN(C(=O)c2ccc(Cl)cc2)CC1,-62.5
13,CC(C)CCN1CCN(Cc2cccn2-c2ccccn2)CC1CCO (centres unmarked),-75.5
14,Cc1nnc(SCC(=O)N2CCc3ccccc3C2)n1-c1ccccc1,-23.6
15,O=C(Cc1ccc(NS(=O)(=O)c2ccc(F)cc2)cc1)NCc1ccccc1,-16.4
16,COc1ccc(NC(=O)N2CCN(S(C)(=O)=O)CC2)cc1OC,-0.713
17,O=C(c1cc2c(s1)-c1ccccc1OC2)N1CCN(c2ccccc2)CC1,8.08
18,C=CCn1c2ccccc2c2nnc(SCC(=O)NC(C(=O)OC)C(C)C)nc21 (centres unmarked),-15.1
19,CCc1ccccc1NC(=O)COc1ccc2c(c1)OCO2,-4.6
20,COc1ccccc1NC(=O)Cn1cnc2c(cnn2-c2ccc(C)c(C)c2)c1=O,12.1
21,O=C(CN1CCCC1)Nc1ccccc1Sc1ccccc1,-13.5
22,c1ccc2c(NCC3CCCO3)nc(-c3ccncc3)nc2c1 (centres unmarked),-14.6
23,CCN(CC)CCOc1nnc(-c2ccc(OC)cc2)c2ccccc12,-65

row,Structure (SMILES),"hERG current change (%, negative = inhibition) at 10uM [%]"
1,CCOc1ccc(-n2c(C)cc(/C=C3/C(=N)N4C(=NC3=O)SN=C4S(C)(=O)=O)c2C)cc1,-53.4
2,CCSC1=N/C(=C\c2cccc(F)c2)C(=O)S1,10.4
3,CN(C)C(=O)c1ccc2c3c(cccc13)CC2,24.6
4,Cc1c(NC(=O)CSc2n[nH]c(=O)n2-c2ccccc2)c(=O)n(-c2ccccc2)n1C,16.9
5,Cn1c(=O)c2c(nc(N3CCc4ccccc4C3)n2C)n(C)c1=O,7.62
6,O=C(Nc1ccccc1)C(=O)Nc1ccc2c(c1)N(C(=O)C1CC1)CCC2,-5.26
7,Cc1nc(-c2ccccc2)sc1C(=O)CSc1ccc(F)cc1,-7.92
8,O=C(Cc1cccs1)Nc1ccc(S(=O)(=O)N2CCCC2)cc1,10.6
9,c1csc(-c2nc(N3CCOCC3)c3ccccc3n2)c1,-10.1
10,O=C(Nc1ccc2c(c1)OCO2)C1CCCN(S(=O)(=O)c2cccs2)C1 (centres unmarked),10.7
11,CCn1c(SCC(=O)Nc2ccccc2C(=O)OC)nnc1-c1cccc(C)c1,-36.2
12,CCOC(=O)c1cnc(-n2nc(C)cc2C)nc1NCCO,10.5
13,CCOC(=O)C1(CCCc2ccccc2)CCN(C(=O)Cn2nc(C)nc2C)CC1,-24.6
14,COC(=O)c1ccc(NC(=O)c2ccc3c(c2)C(=O)N(Cc2cccnc2)C3=O)cc1,-23.2
15,Cc1ccc(CN2CCN(Cc3ccon3)CC2CCO)cc1 (centres unmarked),-11.1
16,Cc1cc(S(=O)(=O)N2CCOCC2)ccc1OCC(=O)NCC1CCCO1 (centres unmarked),-0.633
17,Cc1oc(-c2ccc(Cl)cc2)nc1CS(=O)CC(=O)NCc1ccccn1 (centres unmarked),-10.7
18,COc1cc(NS(=O)(=O)c2ccc(NC(=O)/C(=C\c3ccccc3OC)NC(=O)c3ccccc3)cc2)nc(OC)n1,26.5
19,CCc1c(C)nc2cc(-c3cccc(Br)c3)[nH]n2c1=O,-3.6
20,CCOC(=O)N1CCN(c2nc(-c3ccccc3)c3cc(C)ccc3n2)CC1,-8.98
